# Source: PubChem
# Epigenetic reg: Quantitative High-Throughput Screen for Regulators of Epigenetic Control; hit rate 0.2% among 280,000; AID 1865, 2009; murine LDR cells, GFP reporter derepression, 30 h; Potency, µM (titrated, usually from 53.9 µM), for inactives: at the top dose GFP activation, actives largely listed as activators; also: potency is read from the fitted curve at half-maximal effect; % of control where 0% means no effect; nearly all actives have a fitted effect of over 60% in size
#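 GFP-positive cell count by laser-scanning cytometry (objects 20–120 um) after 30 h, 37 C compound exposure of murine LDR cells; reporter is CMV-GFP integrated at a silenced locus, inducible by HDAC or DNMT inhibitors.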
# CCT chaperon mod: High-Throughput Screening for Modulators of Cytosolic Chaperonin Activity; activity change, % (test concentration not listed), hits read low; purified chaperonin ATPase assay, HTRF ADP detection, 30 min; hit rate 0.3% among 360,000; in the data active = activity change below about -30%; also: % is scaled to controls: 0 for no effect and ±100 for the full control effect
#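 TRiC at 40 or 20 nM final (batch-dependent) in 30 mM Tris pH 7.4, 100 mM KCl, 5 mM MgCl2, 1 mM DTT, with compound at single 76 uM and 10 uM ATP, 30 min at 37 deg C. ADP detected by HTRF Transcreener, 665/615 ratio.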
# Mm-Cpn inhibitor: Inhibitors of TCP-1 ring complex (TRiC) of Methanococcus maripaludis (MmCpn): qHTS; Potency, µM (top dose mostly 76.9 µM), for inactives: at the top dose activity, negative = inhibition, usual class: inhibitors; purified Mm-Cpn ATPase, ADP Transcreener TR-FRET; hit rate 0.031% among 330,000; Chaperonin Mm-Cpn (Methanococcus maripaludis); also: potency is read from the fitted curve at half-maximal effect; % is scaled to controls: 0 for no effect and ±100 for the full control effect; nearly all actives have a fitted effect of over 80% in size
#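 Eu-cryptate anti-ADP/ADP-d2 competition gives a ratio inversely related to ADP. Enzyme at 25 nM was pre-exposed to compound for 10 min, then given 10 uM ATP for 30 min, 37°C throughout.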
# uPA surface inh: qHTS for Inhibitors of Cell Surface uPA Generation; cell surface uPA generation assay, qHTS; Potency, µM (top dose mostly 38.3 µM), for the others: top-dose activity change, negative = inhibition, actives largely listed as inhibitors; hit rate 0.31% among 330,000; AID 540303, 2011; active = well fitted inhibition curve with a large enough effect; inconclusive = small, poorly fitted or top-dose-only effect; inactive = no such curve, though single readings can be large or run the other way; tested in mouse RAW 264.7 cells; also: potency is read from the fitted curve at half-maximal effect; % is scaled to controls: 0 for no effect and ±100 for the full control effect; nearly all actives have a fitted effect of over 55% in size
# pAkt inh: HTS Assay for Inhibitors of Akt Phophorylation: Primary Screen | Neuro2A IGF-stimulated pAkt S473 HTRF, 20 min; hits give low values | activity change, % for hits at 50 µM | hit rate 0.32% among 360,000 | AID 651550, 2012; in the data active = activity change below about -80%; inconclusive = mostly about -51% to -80%; also: % is scaled to controls: 0 for no effect and ±100 for the full control effect
#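 Neuro2A cells in DMEM with 0.5% FBS, overnight at 37 deg C, given compound at single 50 µM final, then IGF (6 nM final) for 20 min at 37 deg C. Lysed; phospho-Akt Ser473 by HTRF after 24 h, 665/615 ratio.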
# MBNL1 CUG block: qHTS Assay for Inhibitors of MBNL1-poly(CUG) RNA binding | TR-FRET MBNL1-His/biotin-(CUG)12 binding, 665/545 ratio | Potency, µM (doses to about 57.5 µM), for the others: top-dose activity change, negative = inhibition, most hits filed as inhibitors | Muscleblind-like protein 1 (Homo sapiens), Q9NR56 | hit rate 0.036% among 280,000 | AID 2675, 2010; active = well fitted inhibition curve with a large enough effect in the signal ratio, with a control signal flat, not every such curve was filed as active; inconclusive = small, poorly fitted or top-dose-only effect, or effect the other way, or a change in a side signal; inactive = no such curve, though single readings can be large or run the other way; the % refers to the signal ratio; also: potency is read from the fitted curve at half-maximal effect; % is scaled to controls: 0 for no effect and ±100 for the full control effect
# Target sequence (Q9NR56 whole entry, looked up): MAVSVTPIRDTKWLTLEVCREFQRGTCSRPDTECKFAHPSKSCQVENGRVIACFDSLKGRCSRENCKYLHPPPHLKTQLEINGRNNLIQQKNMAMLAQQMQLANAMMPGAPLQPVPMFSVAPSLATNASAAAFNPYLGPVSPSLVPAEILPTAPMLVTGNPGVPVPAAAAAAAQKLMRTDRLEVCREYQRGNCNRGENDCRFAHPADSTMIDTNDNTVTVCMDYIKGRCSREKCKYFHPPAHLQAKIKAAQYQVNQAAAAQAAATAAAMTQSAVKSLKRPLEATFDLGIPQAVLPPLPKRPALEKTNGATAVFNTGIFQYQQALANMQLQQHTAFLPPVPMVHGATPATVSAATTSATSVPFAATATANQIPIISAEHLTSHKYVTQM
#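 Ratiometric TR-FRET (665 over 545 nm, excitation 340 nm) tracks disruption of MBNL1-His/biotin-(CUG)12 complex after 60 min at room temperature, with compounds at 92 nM to 58 uM final.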
# The depositor's hits bear a star; i = inactive; ? = inconclusive; / = no result given; [ ] = remark or other dose. Compounds with a hit are over-represented: about 0.97% of the library has one in this group of screens. Unless noted, calls follow the shape of the dose curve; as a rule, active = well fitted curve in the direction sought with a large enough effect; inconclusive = small, poorly fitted or top-dose-only effect, or another doubt; inactive = no such curve, though single readings can be large; an effect the other way counts as inactive or inconclusive.
SMILES,Epigenetic reg,CCT chaperon mod,Mm-Cpn inhibitor,uPA surface inh,pAkt inh,MBNL1 CUG block
CCN(CC)c1nc(-c2ccccc2)ncc1S(=O)(=O)c1ccc(C)cc1,-1.2%,0.4,1.1%,12.0%,i,11.4%
CC(=O)N[C@@H](CSC/C=C(\C)CCC=C(C)C)C(=O)O,6.3%,/,/,/,/,/
CCOC(=O)CC1C(=O)NCCN1c1nc2ccc(C)cn2c(=O)c1/C=C1\SC(=S)N(CC(C)C)C1=O (stereo not given),3.55µM*,-1.8,-2.2%,-1.7%,i,5.8%
CC(=O)Nc1ccc(-c2cn3cc(C)ccc3n2)cc1,0.1%,0.2,-4.0%,4.47µM*,i,-2.0%
Cn1cccc1C(=O)OCC(=O)N1CCc2ccccc2C1,/,-1.3,/,/,i,/
O=C(c1ccc(NS(=O)(=O)c2ccccc2)cc1)N1CCCC1,-1.0%,-0.1,1.3%,5.6%,-118.2%*,0.1%
Cc1cc(C)nc(SCC(=O)c2ccc(F)cc2)n1,/,-0.4,-1.7%,18.6%,i,-2.1%
COc1nccnc1NS(=O)(=O)c1ccc(NC(=S)NC(=O)c2cccc(F)c2)cc1,2.3%,-63.4*,1.5%,2.4%,i,-11.0%
NC(=S)N/N=C\c1ccc(-c2cccc(Cl)c2Cl)o1,-4.5%,3.0,-0.3%,-5.5%,-122.1%*,4.5%
FC(F)(F)c1ccccc1NC(=S)N1CCN(c2ccccn2)CC1,-0.2%,-0.2,-0.7%,?,i,-2.8%
Oc1ccc(CN2CCN(Cc3ccccc3)CC2)c2cccnc12,0.0%,1.8,-0.5%,-7.9%,i,2.9%
OCCNCCCCSc1ccc(Cl)cc1,-1.0%,0.3,0.0%,8.91µM*,i,-6.8%
CCCC(=O)Nc1cccc(NC(=O)c2ccc3c(c2)OCO3)c1,1.0%,-1.9,0.6%,1.6%,-114.8%*,5.1%
COC(=O)NC(/C(C(=O)OC)=C(\C)NCc1ccccc1)c1cccc(C)c1 (stereo not given),0.0%[10.1 µM],/,/,/,/,/
COc1ccnc(CSC(N)=Nc2ccccc2C(F)(F)F)c1,-1.1%,-1.0,0.4%,-3.6%,i,33.6%
O=C(NCc1ccccn1)C1CCCN(Cc2cnn(-c3ccccc3)c2-n2cccc2)C1 (stereo not given),-1.1%,-3.3,0.4%,-0.2%,-98.1%*,9.4%
CCC(=O)Oc1ccc(NC(=O)CSCc2ccccc2)cc1,-2.6%,0.6,0.0%,10µM*,i,-4.3%
COCCn1c(C)cc(/C=C2/SC(=O)N(C(C)C(=O)OC)C2=O)c1C (stereo not given),-1.8%,-1.6,-3.8%,11.2µM*,i,8.9%
N#Cc1ccc(OCC(=O)OCC(=O)c2ccccc2)cc1,/,-33.2*,0.9%,4.3%,i,/
CN(C)c1ccc(-c2nc3ccccc3c(=O)[nH]2)cc1,9.7%,2.4,2.0%,1.41µM*,i,17.0%
COc1ccc(CSc2nnc(Cc3sc(-c4ccccc4)nc3-c3ccccc3)o2)cc1,-0.2%,2.2,35.5µM*,5.3%,i,363.4%
Cc1ccc2nc(CN3CCN(C(=O)Nc4cccc(C)c4C)CC3)oc2c1,-4.4%,/,/,/,/,/
COc1cccc(Cn2c(CNS(=O)(=O)c3ccc(C(C)(C)C)cc3)nc3cccnc32)c1,0.0%,/,/,/,/,/
N#C/C(=C\c1ccc(-c2cccc(Cl)c2)o1)C(=O)Nc1cccc(C(F)(F)F)c1,11.2µM*,/,/,/,/,/
C/C(=N\N1C(=O)c2ccccc2NC1c1ccco1)c1ccccc1O (stereo not given),1.1%,0.9,-12.1%,7.94µM*,i,0.7%
COCCNC(=O)C1(CC(C)C)C=CCN1C(=O)OC (stereo not given),3.0%,/,/,/,/,/
